Measurements reported in publication PMC5540273 (PLoS ONE, 2017).

Experiments:
Details in all cases: concentration: 1 μM,replicates: in singlicate; n = 1
DCAMKL2 = test system: T1, DCAMKL2
T1 construct: gene DCLK2

DCAMKL3 = test system: T2, DCAMKL3
T2 construct: gene DCLK3

DDR1 = test system: DDR1
DDR2 = test system: DDR2
DLK = test system: T3, DLK
T3 construct: gene MAP3K12

DMPK2 = test system: T4, DMPK2
T4 construct: gene CDC42BPG

DMPK = test system: DMPK
DRAK1 = test system: T5, DRAK1
T5 construct: gene STK17A

DRAK2 = test system: T6, DRAK2
T6 construct: gene STK17B

DYRK1A = test system: DYRK1A
DYRK1B = test system: DYRK1B
DYRK2 = test system: DYRK2
EGFR = test system: EGFR
EIF2AK1 = test system: EIF2AK1
EPHA1 = test system: EPHA1
EPHA2 = test system: EPHA2
EPHA3 = test system: EPHA3
EPHA4 = test system: EPHA4
EPHA5 = test system: EPHA5
EPHA6 = test system: EPHA6
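Further: KINOMEscan kinase panel screen.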

| Structure (SMILES) | %Inh (DCAMKL2) [%] | %Inh (DCAMKL3) [%] | %Inh (DDR1) [%] | %Inh (DDR2) [%] | %Inh (DLK) [%] | %Inh (DMPK2) [%] | %Inh (DMPK) [%] | %Inh (DRAK1) [%] | %Inh (DRAK2) [%] | %Inh (DYRK1A) [%] | %Inh (DYRK1B) [%] | %Inh (DYRK2) [%] | %Inh (EGFR) [%] | %Inh (EIF2AK1) [%] | %Inh (EPHA1) [%] | %Inh (EPHA2) [%] | %Inh (EPHA3) [%] | %Inh (EPHA4) [%] | %Inh (EPHA5) [%] | %Inh (EPHA6) [%] |
| --- | --- | --- | --- | --- | --- | --- | --- | --- | --- | --- | --- | --- | --- | --- | --- | --- | --- | --- | --- | --- |
| O=C(Nc1ccc(Oc2ccc3nc(NC(=O)C4CC4)cn3n2)c(F)c1)c1cccn(-c2ccccc2)c1=O | 13 | 29 | 99.1 | 100 | 13 | 0 | 0 | 0 | 0 | 0 | 30 | 0 | 13 | 0 | 51 | 74 | 0 | 26 | 11 | 37 |
| Cc1ccc2c(-c3ccnc(Nc4ccc(C(F)(F)F)cc4)n3)cnn2n1 [GW819776] | 0 | 0 | 0 | 4 | 0 | 9 | 0 | 37 | 13 | 37 | 65 | 29 | 0 | 0 | 0 | 0 | 0 | 8 | 1 | 8 |
| Cc1ccn2nc(-c3ccc(F)cc3)c(-c3ccncc3)c2c1.Cl [GW457859] | 0 | 0 | 75 | 82 | 44 | 75 | 0 | 2 | 0 | 0 | 10 | 0 | 49 | 8 | 2 | 83 | 19 | 0 | 0 | 4 |
| CCNCC(Cc1ccccc1)NC(=O)c1cc(Br)c(-c2ccnc3[nH]ccc23)s1.Cl.Cl (centres unmarked) [GSK1383280] | 0 | 40 | 8 | 18 | 11 | 90 | 23 | 0 | 0 | 37 | 53 | 31 | 28 | 0 | 25 | 24 | 45 | 0 | 0 | 7 |
